Assay results from PubChem BioAssay.
Active and inactive are the calls of the source.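 The calls were made as follows: active = growth inhibition above 50% at the single 2 µM test dose, taken to imply half-maximal potency below 2 µM; inactive = the rest.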

Assay: antimalarial activity against Dd2 strain (AID 2302);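 also: 0% = DMSO untreated growth and 100% = chloroquine plus artemisinin killed control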
Conditions: P. falciparum Dd2 in RBCs, LDH growth readout, 72 h; at 2 µM; active compounds read high

Growth inhibition, inactive:
N#Cc1cccc(C(=O)Nc2cccc(-c3ccc(C(=O)Nc4cccnc4)cc3)c2)c1 10%
Cc1ccc(Cl)cc1NC(=O)c1c(-c2ccccc2Cl)noc1C 37%
Cc1cc(N(C)C)nc(Nc2ccc(NS(=O)(=O)c3ccccc3)cc2)n1 11%
Cc1cc(NC2CCCC2)nc(Nc2ccccc2C)n1 20%
CC1CCN(c2nc(C(=O)Nc3cccc4c3CCCC4)c(C(C)C)s2)CC1 49%
CN1C(C)(C)CC(NC(=O)c2ccc(-c3nc4ccc(Cl)cc4[nH]3)cc2)CC1(C)C 36%
Cc1cccc(CNc2nc(C)cc(N[C@@H](CC(C)C)C(=O)NCCOc3ccccc3)n2)c1 35%
COc1ccc2nccc([C@@H](O)CN3CCC(NC(=O)C(c4ccsc4)N4CCN(c5ccccc5)CC4)CC3)c2c1 (some centres not stated) 17%
CCCNCc1ccc(-c2ccc(CN(CCOC)C(=O)c3ccco3)cc2)nc1 21%
Cc1nc(N)nc(N)c1OCc1cccc2ccccc12 11%
C=CCNC(CCCCC)c1ccc(OCCOc2ccc(C(CCCCC)NCC=C)cc2)cc1 (configuration not stated) 48%
O=C(Nc1ccc(C(F)(F)F)cc1)c1ccc(S(=O)(=O)NC2CCCN(CC3CCCCC3)C2)cc1 (configuration not stated) -1%
CN1CCN(CCCNCc2cccc(-c3ccc(CNCCc4ccccc4)cc3)c2)CC1 20%
O=C(Nc1ccc2oc(-c3ccc(Br)cc3)nc2c1)c1ccc([N+](=O)[O-])o1 21%
CCN(CC)CCN1C(=O)c2oc3ccc(Cl)cc3c(=O)c2C1c1ccc(SC)cc1 (configuration not stated) 6%
O=[N+]([O-])c1cccc(-c2nc(-c3ccc(Br)cc3)[nH]c2-c2ccc(Br)cc2)c1 44%
COc1cccc(CN2CCC3(CC2)CN(C(=O)Nc2ccc(Cl)c(Cl)c2)C3)c1 2%
COc1ccc(C(=O)O)cc1OCc1ccccc1 -3%

Growth inhibition, active:
COc1cc(C)c(C(O)CNC(C)CCc2ccccc2)cc1C (configuration not stated) 98%
c1ccc(-c2cccc(-c3ccccn3)n2)nc1 99%
Cc1cc(N[C@@H](CC(C)C)C(=O)NCCc2ccccc2)nc(NCCc2ccc(F)cc2)n1 53%
CCCNC(=O)C1Cc2cc(OC)c(OC)cc2C2(N1)C(=O)N(Cc1cccc(OC)c1)c1ccccc12 (configuration not stated) 63%
Cc1cc(NC(=O)CCCN2CCN(c3cccc(Cl)c3Cl)CC2)ccc1N1CCN(C(C)C)CC1 53%
COc1ccc(CCNC(=O)c2cc3c(=O)n4cccc(C)c4nc3n(C)c2=N)cc1 99%
CCOc1ccc(-n2nc3c(Cl)nnc(-c4ccccc4)c3c2-c2ccccc2)cc1 99%
O=C(Nc1ccc(OC(F)(F)F)cc1)Nc1ccc([N+](=O)[O-])cc1 100%
CC(C)(C)CCN1CCC(NC(=O)c2ccc(-c3cccc(C(F)(F)F)c3)s2)CC1 88%
CC(C)(C)c1ccc(NC(=O)c2cccc(CN3CCCN(Cc4cccc(O)c4)CC3)c2)cc1 69%
Cc1ccoc1C(=O)Nc1ccc(-c2cccc(-c3nc4c(C)cccc4[nH]3)c2)cc1 69%
CS(=O)(=O)N(c1ccc(F)cc1)c1cc(C(=O)N[C@@H](Cc2ccccc2)[C@H](O)CNCc2cccc(C(F)(F)F)c2)cc(N2CCCC2=O)c1 65%
Cc1[nH]nc2ccc(-c3cc(OC[C@@H](N)Cc4ccccc4)cnc3-c3ccc(OCc4cccc(F)c4)cc3)cc12 59%
Cc1ccc2[nH]c(-c3ccc(/C=C/C(=O)NC4CCN(Cc5ccccc5)CC4)cc3)nc2c1C 92%
N#Cc1ccc(-c2ccc(C(=O)NCCCCN3CCC(c4ccc5c(c4OCC(N)=O)CCCC5)CC3)nc2)cc1 97%
CNCCNC(=O)C1Cc2c([nH]c3c(C)cccc23)C(c2ccc(Cl)c(Cl)c2)N1 (configuration not stated) 60%
Cc1cc2ncc(C(N)=O)c(Nc3ccc(N4CCOCC4)cc3)c2cc1S(C)(=O)=O 96%
NC1=NC(=O)C(=Cc2cn(-c3ccccc3)nc2-c2cccc(S(=O)(=O)N3CCCC3)c2)S1 68%
N#Cc1ccc(S(=O)(=O)N2C(c3cccc([N+](=O)[O-])c3)C(C(=O)c3ccccc3)N(C3CCCCC3)C2c2cccc([N+](=O)[O-])c2)cc1 (configuration not stated) 79%
